FBA Mtb inh = inhibitors of M. tuberculosis fructose-bisphosphate aldolase | AID 588726 | inhibition, % at 1 µM | P9WQA3 | hit rate 2.3% among 360,000 | purified M. tuberculosis FBA, fluorescence read-out; in the data active means inhibition above about 27%;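 further: 0% = vehicle and 100% = reference inhibitor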
Target sequence (P9WQA3 whole entry, looked up): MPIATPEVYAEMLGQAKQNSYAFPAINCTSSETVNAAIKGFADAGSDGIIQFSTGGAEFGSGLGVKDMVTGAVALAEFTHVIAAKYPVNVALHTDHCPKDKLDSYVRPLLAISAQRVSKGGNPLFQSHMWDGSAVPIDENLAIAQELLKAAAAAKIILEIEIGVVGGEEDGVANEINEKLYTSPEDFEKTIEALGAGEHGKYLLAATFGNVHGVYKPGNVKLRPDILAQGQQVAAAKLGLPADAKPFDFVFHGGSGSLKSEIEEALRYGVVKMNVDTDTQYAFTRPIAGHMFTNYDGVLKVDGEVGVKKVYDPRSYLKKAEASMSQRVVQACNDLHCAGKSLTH
BH1578 lux ind = induces V. cholerae light production without autoinducers; V. cholerae BH1578 lux reporter, luminescence, 6 h; activation, % at 18.7 µM; hit rate 0.16% among 350,000; AID 588436; in the data active means activation mostly above about 9.7%, no sharp cut-off
CCHF vOTU inh-1 = CCHFV vOTU protease inhibition | Pep-AMC fluorescence | inhibition, % at 11.5 µM | hit rate 0.55% among 370,000; further: 0% = vehicle wells with enzyme and 100% = no enzyme wells
GDH-TPI counter = counter-screen for M. tuberculosis FBA inhibitors: GDH-TPI coupled enzymes | hit rate 1.2% among 360,000 | inhibition, % at 4.8 µM | AID 588335 | GDH-TPI coupled enzyme counterscreen, NADH absorbance;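 further: 0% = DMSO wells and 100% = wells lacking the enzyme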
CCHF vOTU inh-2 = confirmation of CCHF virus vOTU protease inhibitors; inhibition, % at 11.5 µM; hit rate 17% among 1,900; AID 686976; Recombinant CCHFV vOTU, Pep-AMC fluorescence; shares compounds with CCHF vOTU inh-1
Active calls of the source: *. Rows were chosen to be rich in hits. Some 3.9% of all compounds tested hit in one or more screens of this group. Unless noted, no stated cut-off is given here; in the data, active means inhibition above about 30%; inactive means the rest.

`NC(=O)CN1CCN(CCN2C(=O)c3cccc4cccc(c34)C2=O)CC1` gave FBA Mtb inh 1, BH1578 lux ind 0, CCHF vOTU inh-1 6 and GDH-TPI counter 1.
`Cc1ccc(/C=N/Nc2nncn2N)cc1` gave FBA Mtb inh 1, BH1578 lux ind -1, CCHF vOTU inh-1 87*, GDH-TPI counter 5 and CCHF vOTU inh-2 -17.
Screening COC(=O)[C@@]12C[C@@H](CC(=O)NCCCCc3ccccc3)C(=O)N(Cc3cccc4ccccc34)C1=CCC(C)(C)C2 returned CCHF vOTU inh-1 30* and CCHF vOTU inh-2 9.
Cc1ccccc1Nc1c([N+](=O)[O-])cncc1[N+](=O)[O-] was read as FBA Mtb inh -2, BH1578 lux ind 0, CCHF vOTU inh-1 30*, GDH-TPI counter 13 and CCHF vOTU inh-2 -7.
`CCN(CC)CCNC(=O)C(C)c1nn(C)c(=O)c2ccccc12` (stereo not given) gave FBA Mtb inh 2, BH1578 lux ind inactive, CCHF vOTU inh-1 5 and GDH-TPI counter 3.
Cc1cccc(Nc2nc(N)c([N+](=O)[O-])c(N3CCCC(C)C3)n2)c1 (stereo not given) was read as FBA Mtb inh -2, BH1578 lux ind 0, CCHF vOTU inh-1 31*, GDH-TPI counter 8 and CCHF vOTU inh-2 17.
For COc1ccccc1S(=O)(=O)Cc1ccc(C(=O)NCC2CCCO2)o1 (stereo not given) the results were FBA Mtb inh 1, BH1578 lux ind 1, CCHF vOTU inh-1 -1 and GDH-TPI counter 3.
Screening CCCCCCCCN1C(=O)[C@H](CC(=O)NCc2ccccc2)C[C@@]2(C(=O)OCC)CCCC=C12 returned CCHF vOTU inh-1 33* and CCHF vOTU inh-2 5.
COc1ccccc1/C=N/NC(=O)c1ccc(=O)n(C)c1 was read as FBA Mtb inh 4, BH1578 lux ind 0, CCHF vOTU inh-1 31*, GDH-TPI counter 13 and CCHF vOTU inh-2 -5.
For NC(=O)CC(NC(=O)Cc1ccc(Br)cc1)c1ccc(NCCN2CCCC2)c([N+](=O)[O-])c1 (stereo not given) the results were FBA Mtb inh -2, BH1578 lux ind -1, CCHF vOTU inh-1 34*, GDH-TPI counter -7 and CCHF vOTU inh-2 -14.
For CN1C(=O)[C@H]2[C@@H](C3CC3)N3C(=O)CN(CCO)C(=O)[C@@]3(Cc3ccccc3)[C@H]2C1=O the results were FBA Mtb inh -1, BH1578 lux ind 1, CCHF vOTU inh-1 4 and GDH-TPI counter 11.
CCN(CCO)c1ccc(N=Cc2c(O)n(C)c(=S)[nH]c2=O)cc1 was read as FBA Mtb inh -3, BH1578 lux ind -1, CCHF vOTU inh-1 32*, GDH-TPI counter 4 and CCHF vOTU inh-2 -10.
For COc1ccccc1C(=O)N1CCCC(C)(C(=O)NS(=O)(=O)C2CC2)C1 (stereo not given) the results were FBA Mtb inh 0, BH1578 lux ind -1, CCHF vOTU inh-1 30*, GDH-TPI counter -3 and CCHF vOTU inh-2 -18.
For COCCCNC(=O)c1cc(-c2cccnc2)nc2ccccc12 the results were FBA Mtb inh 4, BH1578 lux ind -1, CCHF vOTU inh-1 -5 and GDH-TPI counter 11.
Cn1c(=O)c2cc(NC(=S)NC3CC3)ccc2n1Cc1ccc(F)cc1 was read as FBA Mtb inh 14, BH1578 lux ind -5, CCHF vOTU inh-1 -29 and GDH-TPI counter 10.
CCCCCCSc1ccc(-c2nc3ccc(C)cn3c2NCc2ccccc2)cc1 was read as FBA Mtb inh 17, BH1578 lux ind 4, CCHF vOTU inh-1 -5 and GDH-TPI counter 2.
Screening Cc1ccc(NC(=O)C2CCN(C(=O)c3ccccc3C)CC2)cc1 returned FBA Mtb inh 3, BH1578 lux ind 0, CCHF vOTU inh-1 -5 and GDH-TPI counter 5.
For COc1cc(C=O)ccc1Oc1nnnn1-c1ccc(C(N)=O)cc1 the results were FBA Mtb inh 1, BH1578 lux ind inactive, CCHF vOTU inh-1 -6 and GDH-TPI counter 2.
`CCOc1ccc2[nH]c(C)cc(=O)c2c1` gave FBA Mtb inh 17, BH1578 lux ind 0, CCHF vOTU inh-1 -16 and GDH-TPI counter 19.
Screening Cc1ccc(C)c(-n2c3nc(=O)[nH]c(=O)c-3cc3cc([N+](=O)[O-])ccc32)c1 returned FBA Mtb inh 0, BH1578 lux ind 0, CCHF vOTU inh-1 79*, GDH-TPI counter 25 and CCHF vOTU inh-2 4.
C[n+]1ccccc1/C=C/c1ccc(C#N)cc1 was read as FBA Mtb inh 1, BH1578 lux ind -1, CCHF vOTU inh-1 10 and GDH-TPI counter 20.
For O=C(Nc1ccc(Cl)cc1Cl)C1CCCO1 (stereo not given) the results were FBA Mtb inh 6, BH1578 lux ind 0, CCHF vOTU inh-1 -1 and GDH-TPI counter 12.
CC[C@H](CO)Oc1cc(NCc2cccc(N)c2)c2ncn(C(C)C)c2c1 was read as CCHF vOTU inh-1 75* and CCHF vOTU inh-2 57*.
Screening CN1CCN(c2oc(-c3ccc([N+](=O)[O-])cc3)nc2C#N)CC1 returned FBA Mtb inh -1, BH1578 lux ind inactive, CCHF vOTU inh-1 -5 and GDH-TPI counter 13.
O=C1N=C(N2C=CC(=C3C=CNC=C3)C=C2)/C(=C/N=NC(=O)c2ccccc2)S1 was read as FBA Mtb inh -7, BH1578 lux ind 0, CCHF vOTU inh-1 41*, GDH-TPI counter 10 and CCHF vOTU inh-2 -4.
`Cc1ccccc1OCC(=O)O/N=C(\N)c1ccncc1` gave FBA Mtb inh 0, BH1578 lux ind -1, CCHF vOTU inh-1 16 and GDH-TPI counter 7.
O=C(NCc1ccccc1)C(=O)c1cn(CC(=O)N2CCOCC2)c2ccccc12 was read as FBA Mtb inh -1, BH1578 lux ind 0, CCHF vOTU inh-1 35*, GDH-TPI counter 17 and CCHF vOTU inh-2 -9.
`CCCCNc1c(-c2ccc(OC)c(SC(C)CC)c2)nc2ccc(Cl)cn12` (stereo not given) gave FBA Mtb inh 7, BH1578 lux ind 0, CCHF vOTU inh-1 20 and GDH-TPI counter 7.
Screening O=[N+]([O-])c1cc(O)c2ncccc2c1 returned CCHF vOTU inh-1 35* and CCHF vOTU inh-2 52*.
Cc1noc(C)c1COc1ccc(C(=O)N2CCN(S(=O)(=O)c3ccccc3)CC2)cc1 was read as FBA Mtb inh -3, BH1578 lux ind -1, CCHF vOTU inh-1 0 and GDH-TPI counter -4.
For COc1cc(/C=C(\C#N)c2nc3ccccc3o2)ccc1O the results were FBA Mtb inh -40, BH1578 lux ind 0, CCHF vOTU inh-1 33*, GDH-TPI counter 6 and CCHF vOTU inh-2 7.
`COc1ccc2c(c1OC)C(=O)OC2CC(=O)c1ccc(O)cc1` (stereo not given) gave FBA Mtb inh -6, BH1578 lux ind inactive, CCHF vOTU inh-1 21 and GDH-TPI counter 20.
`O=C(O)c1ccc(-n2cccn2)nc1` gave FBA Mtb inh 1, BH1578 lux ind 0, CCHF vOTU inh-1 2 and GDH-TPI counter 0.
O=C(O)c1ccc(S(=O)(=O)/N=C2\C=C(Nc3ccccc3F)C(=O)c3ccccc32)cc1 was read as FBA Mtb inh -6, BH1578 lux ind -1, CCHF vOTU inh-1 122*, GDH-TPI counter 7 and CCHF vOTU inh-2 103*.

Screening data deposited in PubChem by several laboratories.
